Tgondii IFNg: T. gondii growth inhibition under IFN-gamma. Toxoplasma gondii growth in IFN-gamma-treated host cells; active compounds read low. activity change, negative = inhibition, % (no concentration beside the values). 69,000 tested, 3.8% active; in the data active means activity change below about -70%, passing the limit was not always enough;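 further: host cells are HeLa cells infected with Toxoplasma gondii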
An asterisk follows results filed as active. Shown is part of a subset that was picked to be rich in hits.

SMILES | Tgondii IFNg
OCc1ccnc(-c2ccc(F)cc2Cl)c1 | 9.4
Cc1nnc(Nc2cccc(C3CCCN(C(=O)CN)C3)n2)s1 (centres undefined) | 32.7
CN1C(COCC2CC2)CCC12CCN(S(=O)(=O)N(C)C)CC2 (centres undefined) | -0.3
COc1ccc(-n2c(SCC#N)nnc2-c2cccnc2)cc1 | -45.7
CCn1cc(S(=O)(=O)NCc2ccc3[nH]c4c(c3c2)CCCC4)cn1 | -5.6
COc1ccc(OS(=O)(=O)c2ccc(S(=O)(=O)NCc3ccccc3)cc2)cc1 | 2.0
CCN1CCN(Cc2ccnc(N3CCOCC3)n2)CC1 | 3.0
Cc1cc2cc(NC(=O)CN3C(=O)NC(C)(c4ccccc4)C3=O)cc(Cl)c2o1 (centres undefined) | -77.2*
Cc1cc(CN(Cc2ccsc2)Cc2ccco2)n(C)n1 | 1.2
CCOc1ccc(-c2noc(-c3c(O)c4cc(C)ccc4[nH]c3=O)n2)cc1OC | -9.5
CNC(=O)c1cc(=O)n(CC(=O)Nc2cccc(OC)c2)c2ccccc12 | 12.3
CC(C)NC(=O)CNC(=O)CN1CCCCCCC1 | 8.5
Cc1cc(C)cc(S(=O)(=O)N2CCC3(CC2)Nc2ccc(C)c(C)c2-n2cccc23)c1 | 17.7
Cc1ccc(S(=O)(=O)NCc2nc(-c3cccc(Cl)c3)oc2C)cc1C | -24.5
Cc1ccc(NC(=O)Cn2ncc3c(N4CCN(c5ccccn5)CC4)ncnc32)cc1C | -54.6
Cc1c(C)c(C)c(CSCc2n[nH]c(=S)n2-c2ccc(F)cc2)c(C)c1C | -86.4*
CN(C)CCn1c2c(ccc1=O)CC(NCc1cnn(C)c1)CC2 (centres undefined) | -0.5
Cc1ccc(CSc2nnc3c(n2)[nH]c2ccc(Br)cc23)cc1 | -79.5*
Cc1cccc(-c2nc(C)c(CCNC(=O)C(=O)Nc3cccc(C)c3C)s2)c1 | 38.4
NS(=O)(=O)c1ccc(NC(=O)CSc2ncn(-c3ccccc3)n2)cc1 | 5.1
Cc1nc2sc(C(=O)c3ccc(Br)cc3)c(N)c2c(C)c1C | -95.3*
COc1ccc(-c2nc(Cc3noc(-c4ccccc4)n3)c(C)o2)cc1 | -21.5
COC(=O)NC(C)CNc1nccc(-c2cn(C(C)C)nc2-c2cc(Cl)cc(NS(C)(=O)=O)c2F)n1 (centres undefined) | -70.5*
Cc1cc(Cl)ccc1NC(=O)Cn1ncc2c(N3CCN(c4ccccn4)CC3)ncnc21 | 64.0
CN(Cc1ccccn1)C(=O)C[C@]12COC[C@H]1CN(c1ncccn1)C2 | 47.0
SMILES | Tgondii IFNg
Cc1cc(C)n(C2=NCCN2S(=O)(=O)c2cc(C(F)(F)F)cc(C(F)(F)F)c2)n1 | -89.8*
COc1ccc2oc(CNC(=O)CCN3CCCCCCC3)nc2c1 | 4.0
N#Cc1ccc(-c2ccc3c(c2)[C@@H]2[C@@H](CCN2C(=O)C2CCCCC2)[C@@H](CO)N3)cc1 | -62.9
c1ccc2[nH]c(CC3CCCN(Cc4cc5n(n4)CCCNC5)C3)nc2c1 (centres undefined) | -44.6
O=C1Cc2cc(CCN3CCN(c4nsc5ccccc45)CC3)c(Cl)cc2N1 | -80.5*
Cc1c(S(=O)(=O)N2CCN(c3nsc4ccccc34)CC2)cnn1C(F)F | 14.8
CC(=O)[C@H]1CCC2C3CC=C4C[C@@H](O)CC[C@]4(C)C3CC[C@@]21C (some centres undefined) | 10.8
COc1ccc(C(=O)NCCC2CN(C)CCO2)c(OC)n1 (centres undefined) | -3.7
O=C(NC1CCN(Cc2ccccc2)CC1)c1ccc(I)cc1 | 9.6
C=C(NC(=O)C(=C)NC(=O)c1csc(C2=N[C@@H]3c4csc(n4)[C@H]4NC(=O)c5csc(n5)[C@H]([C@](C)(O)[C@@H](C)O)NC(=O)[C@H]5CSC(=N5)/C(=C/C)NC(=O)[C@H]([C@@H](C)O)NC(=O)c5csc(n5)[C@]3(CC2)NC(=O)[C@H](C)NC(=O)C(=C)NC(=O)[C@H](C)NC(=O)[C@H]([C@@H](C)CC)N[C@@H]2C=Cc3c([C@H](C)O)cc(nc3[C@H]2O)C(=O)O[C@@H]4C)n1)C(N)=O | -72.4*
O=C(Cn1ncc2c(N3CCN(c4ccccn4)CC3)ncnc21)Nc1ccccc1Cl | 96.9
Cc1ccc(-c2nnc(-c3ccc4c(c3)OCO4)o2)cc1 | 112.8
Cc1ccc(NC(=O)C(=O)NCCc2csc(-c3ccc(Cl)cc3)n2)cc1 | 37.0
O=C(c1ccncc1)N1CCc2c([nH]c3ccccc23)C1c1ccccc1 (centres undefined) | 337.0
Cc1nnsc1CN(C)Cc1cccc(C(=O)Nc2c(C)noc2C)c1 | -2.0
CCCN1CC(NC(=O)c2nc3ccccc3[nH]c2=O)CC1=O (centres undefined) | -5.4
CC(=O)O[C@@H]1CC2C(C)(C)[C@H](O)CC[C@]2(C)C2CC[C@@]3(C)[C@H](c4ccoc4)OC(=O)C4OC43[C@@]21C (some centres undefined) | -71.2*
CSc1ccc(Cl)c(C(=O)Nc2ccc(-c3nc(Cn4cccn4)c(C)o3)cc2)c1 | -92.9*
N#Cc1ccc(-c2ccc([C@@H]3[C@@H]4CN(Cc5cocn5)C[C@H]3N4)cc2)cc1 | -46.1
COc1ccc(CN(C)C[C@H]2OCCCC[C@@H](C)Oc3ccc(NC(=O)C4CCCCC4)cc3C(=O)N([C@H](C)CO)C[C@H]2C)cc1 | 38.9
O=C(CCc1ccccc1)N1CCC2(CC1)Nc1ccc(Cl)cc1-n1cccc12 | -121.5*
Cc1cc(Cc2c(F)cccc2F)cc(C2CCN(C(=O)CC3CCCCO3)CC2)n1 (centres undefined) | -20.0
CNc1nc(C2CCN(C(=O)c3c(C(C)C)noc3C)CC2)nc2c1CN(C(C)=O)CC2 | 15.5
COCCN1C(=O)CCc2cc(NC(=O)C3CC3)ccc21 | 45.2
CC(=O)Nc1ccc(C(=O)N2CCN(C(=O)c3ccco3)CC2)cc1 | -51.9
COc1cc(CN2CCCC(CCc3ccc(F)cc3)C2)ccc1O (centres undefined) | -48.8
O=C(c1ccco1)N1CCC2(CCCN(Cc3nccs3)C2)C1 (centres undefined) | 1.2
